Results taken from ChEMBL document CHEMBL4513216, “Probing the Open Global Health Chemical Diversity Library for Multistage-Active Starting Points for Next-Generation Antimalarials” (ACS Infect Dis, 2020).
Hit rate of the full screen: of about 69,000 compounds, about 8,600 (12%) showed an effect of 50% or more. Only a selection was taken, and strong results are over-represented in it overall.

These compounds were tested on Plasmodium berghei (assay: Screen against P. berghei liver stage (PbLuc), transformed with Luciferase, at 10uM). Settings: tested at 10 uM.
Assay type: functional, HepG2
COc1ccc(C2=Nn3c(CN)nnc3-c3ccccc3C2)cc1 showed an INHIBITION of 64%. In the case of CC(C)CN1CCC(NC(=O)c2ccc(F)cc2I)CC1, the INHIBITION is reported as 50.1%. CC(C)(C)N1CCN(C(=O)Nc2cc(C(F)(F)F)c[nH]c2=O)CC1 gave an INHIBITION of 33.3%. Cn1c(Cn2ncc(N3CCCC3)cc2=O)nc2ccccc21 was tested, and the INHIBITION was 37.6%. CO[C@@H]1CCN(S(=O)(=O)c2cn(C)cn2)[C@H]1Cc1ccncc1 was tested, and the INHIBITION was 39.4%. Work on Cc1nc(N2CCC3(CCCN(CCO)C3=O)C2)c2sccc2n1 (configuration not stated) yielded an INHIBITION of 40.5%. CCN1CC2(CC1=O)CN(C(=O)c1ccsc1)CCN(C(=O)N(C)C)C2 (configuration not stated) showed an INHIBITION of 56.1%. Work on NC(=O)[C@H]1CCCN(c2nccc(-c3c[nH]nc3-c3cccnc3)n2)C1 yielded an INHIBITION of 54.5%. With COc1ccc(NC(=O)c2cnc(N(C)C3CCCCC3)nc2N)cc1 the INHIBITION was 35.7%. Compound CC(C)(C)n1nc(C(=O)NCC2(C(N)=O)CCOCC2)cc1C1CC1 has an INHIBITION of 21.7%. Cc1noc(C)c1CN1C[C@@H]2COC[C@H](C(=O)N3CCCCO3)[C@@H]2C1 gave an INHIBITION of 50.6%. COCCCNC(=O)c1cc(-c2ccc(OC)cc2)nn1C was tested, and the INHIBITION was 3.19%. O=C(NC1CCCC1)N1CCCCC1c1nc(C2CC2)no1 (configuration not stated) gave an INHIBITION of 38.6%. CC(=O)N(Cc1ncc(C)o1)C1CCN(Cc2cccnc2)C1 (configuration not stated) was tested, and the INHIBITION was 31.9%. Compound Cc1nc(NS(=O)(=O)c2ccc(C)c(Br)c2)no1 has an INHIBITION of 68.3%. Work on Cc1ccc(CN2CCC3(CC2)CCN(Cc2ccco2)CC3)cc1 yielded an INHIBITION of -13.7%. Compound Cc1csc(NC(=O)Cn2nc(C)ccc2=O)n1 has an INHIBITION of 37.8%. CC(=O)N1CCC(c2ccnc(Nc3cncnc3)n2)C1 (configuration not stated) gave an INHIBITION of 42.6%. In the case of O=C(COc1ccc2c(c1)CCC2)N1CCCC1c1ccc[nH]1 (configuration not stated), the INHIBITION is reported as -38.6%. Cc1nn(C)c(Cl)c1C1CCCN1Cc1nnc(C2CC2)o1 (configuration not stated) showed an INHIBITION of -31.1%. CNc1nc2cn(C3CCCC3)c(=O)c-2c[nH]1 showed an INHIBITION of -24.5%. Cc1ccc(-c2ncc(C(=O)NCCNC(=O)C(C)C)s2)c(C)c1 showed an INHIBITION of -10.9%. For c1nc(N2CCOCC2)nc2c1COCC21CCN(CC2CC2)C1 (configuration not stated), the INHIBITION was -7.59%. In the case of C[C@H](NS(C)(=O)=O)C(=O)NCc1cc(-c2ccco2)n[nH]1, the INHIBITION is reported as 2.6%. In the case of O=c1cc(CNS(=O)(=O)C2CC2)nc2n1CCCN(CC1CC1)C2, the INHIBITION is reported as 33.1%. Compound CSCCCN1C[C@H](NC(=O)c2ccc(CO)cc2)[C@@H](C2CC2)C1 has an INHIBITION of 0.72%. Compound Cn1cccc1C(=O)N1CCC2(CCCN2S(C)(=O)=O)CC1 has an INHIBITION of 28.2%. Compound CS(=O)(=O)NCc1cnc2n1CCN(Cc1ccoc1)CC2 has an INHIBITION of 33%. In the case of CC(C)NC(=O)CCNC(=O)CCc1cc(Cl)cs1, the INHIBITION is reported as 62.8%. For CC(=O)N1CC=C(n2c(=O)[nH]c3ccccc32)CC1, the INHIBITION was 21.4%. Cc1cc(C)c(CNC(=O)N2CCCC2c2cc(C)on2)c(=O)[nH]1 (configuration not stated) gave an INHIBITION of 81.3%. Work on Cc1ccc(N2CCCC(NCC(=O)NC(C3CC3)C3CC3)C2)nn1 (configuration not stated) yielded an INHIBITION of -6.44%. COc1ccc(C(=O)N(C)Cc2nnc3ccccn23)cc1 was tested, and the INHIBITION was -35.7%. Work on CCN(Cc1cc(Cl)ccc1OC)Cc1cc(C)nn1C yielded an INHIBITION of 57.9%. Work on Cc1ccc(C2CN(C(=O)c3ccn(C)c(=O)c3)CCO2)nc1 (configuration not stated) yielded an INHIBITION of 44.8%. With COc1ccc(OC)c(C2CCN(Cc3nc(C)n4ccccc34)C2)c1 (configuration not stated) the INHIBITION was 45.8%. Work on O=C(NC1CCCC1)c1nc(COc2ccc3c(c2)OCO3)no1 yielded an INHIBITION of 62.9%. For CN(Cc1cnccn1)S(=O)(=O)N1CCCC1c1ccco1 (configuration not stated), the INHIBITION was 4.3%. In the case of COCCN1CCCC1Cn1nc(C)cc1C (configuration not stated), the INHIBITION is reported as 32.3%. Cc1oncc1C(=O)N[C@@H]1CN(Cc2ccco2)C[C@@H]2CCCO[C@@H]21 was tested, and the INHIBITION was 0.453%. With CN(C)C(C(=O)NCC1(O)CCCCC1)c1c(F)cccc1F (configuration not stated) the INHIBITION was -21.2%. With O=C(c1ccccc1)N1CCC2(CCCN2c2ncccn2)CC1 the INHIBITION was -22.1%. COC(=O)c1ccc(N2CCN(C(=O)c3cc(C)no3)C(C)C2)cc1 (configuration not stated) showed an INHIBITION of -11.4%. CNC(=O)N1CC[C@@H]2CN(Cc3cccc(Cl)c3)S(=O)(=O)[C@@H]2CC1 showed an INHIBITION of -2.17%. Compound CSc1ccccc1NC(=O)c1ccc(N2CCOCC2)nn1 has an INHIBITION of -117%. CN(C(=O)Cc1coc(-c2ccccc2)n1)C1(C#N)CCC1 was tested, and the INHIBITION was 78.3%. O=C(Nc1ccc2c(ccn2CCN2CCOCC2)c1)c1ccncc1 gave an INHIBITION of -35.8%. In the case of NC(=O)C1(c2cnccn2)CCCN1Cc1ccc(Cl)cc1 (configuration not stated), the INHIBITION is reported as -7.79%. For O=C(NCC1CC1)[C@@H]1C[C@@H]2CCN(Cc3ccoc3)C[C@@H]2O1, the INHIBITION was -10.3%. For O=C(NCc1ncc(-c2ccccc2)o1)NC1CCC(O)CC1 (configuration not stated), the INHIBITION was 61.9%. Compound Cc1c(C(=O)N2CCNC(=O)C2)sc2nc[nH]c(=O)c12 has an INHIBITION of 20.6%. For CN(CC(N)=O)C(=O)c1csc(Br)c1, the INHIBITION was -5.1%. Compound COc1ccc(OC)c(C2CCN(C(=O)C3CCN(C(C)C)CC3)C2)c1 (configuration not stated) has an INHIBITION of 53.3%. Compound O=C(NCc1ccccc1OCC1CC1)C1CCOC1 (configuration not stated) has an INHIBITION of 56.5%. COc1ccc(C2CCCN2c2cnccn2)c(OC)c1 (configuration not stated) gave an INHIBITION of 31.6%. Cc1nc(COC(=O)c2cccc3c2OCCO3)cs1 showed an INHIBITION of 48.8%. COc1cccc(COCC(=O)NC(C)c2nnc3n2CCC3)c1 (configuration not stated) showed an INHIBITION of -0.613%.
